In PubChem BioAssay (Tox21) one finds Potency, outcome and activity change, positive = activation data, which are given here for eight compounds.

Test [1] deals with Luciferin 4-monooxygenase (Photinus pyralis) (UniProt P08659). Kind of test: qHTS assay to identify small molecule inhibitors of firefly luciferase (AID 1224835). Further: nearly all actives have a fitted effect of over 25% in size. In short, it runs like this: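 Inhibition of purified Photinus luciferase is measured by luminescence. Substrate levels (D-luciferin, ATP) sit at their KM values. Each compound is tested in a concentration series.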
Chain of Luciferin 4-monooxygenase (Photinus pyralis) (P08659 whole entry, looked up): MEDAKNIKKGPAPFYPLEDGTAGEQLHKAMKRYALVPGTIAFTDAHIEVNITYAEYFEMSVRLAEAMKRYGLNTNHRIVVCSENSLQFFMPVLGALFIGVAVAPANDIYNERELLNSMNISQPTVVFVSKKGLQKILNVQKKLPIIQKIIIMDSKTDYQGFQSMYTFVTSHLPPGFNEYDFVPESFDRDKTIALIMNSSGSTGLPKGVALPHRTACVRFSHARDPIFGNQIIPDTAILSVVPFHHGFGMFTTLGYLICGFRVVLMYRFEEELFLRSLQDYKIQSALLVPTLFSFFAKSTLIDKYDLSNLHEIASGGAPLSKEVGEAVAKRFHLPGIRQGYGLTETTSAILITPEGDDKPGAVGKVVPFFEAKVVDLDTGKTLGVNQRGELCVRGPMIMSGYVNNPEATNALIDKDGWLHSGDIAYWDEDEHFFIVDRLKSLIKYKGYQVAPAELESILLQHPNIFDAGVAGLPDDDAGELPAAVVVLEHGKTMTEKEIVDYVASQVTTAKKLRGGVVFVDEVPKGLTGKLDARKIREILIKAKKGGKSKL

The nature of test [2]: qHTS assay to identify small molecule agonists of the constitutive androstane receptor (CAR) signaling pathway - cell viability counter screen (AID 1224836). Further: nearly all actives have a fitted effect of over 45% in size. In short, it runs like this: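 Multiplexed viability check: HepG2-CYP2B6-hCAR cells, 15-point compound dosing, 0.75 uM PK11195 final, 23 h at 37 C, CellTiter-Fluor fluorescence.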
(In general: qHTS replaces the single test concentration by a dilution series.)

A short description of test [3]: qHTS assay to identify small molecule antagonists of the constitutive androstane receptor (CAR) signaling pathway - cell viability counter screen (AID 1224837). Further: nearly all actives have a fitted effect of over 45% in size. The method, boiled down:
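HepG2 cells stably expressing hCAR and a CYP2B6-2.2kb reporter were plated and pre-incubated 4 hr at 37 C/5% CO2, then given compounds at 15 concentrations plus 50 nM CITCO (final). After 23 hr, viability was read by CellTiter-Fluor fluorescence.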

In test [4] the target is Nuclear receptor subfamily 1 group I member 3 (Homo sapiens) (UniProt Q14994). The experiment in a line: qHTS assay to identify small molecule antagonists of the constitutive androstane receptor (CAR) signaling pathway (AID 1224838). Further: nearly all actives have a fitted effect of over 40% in size. In short, it runs like this: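 HepG2 cells stably co-transfected with hCAR and a CYP2B6-2.2kb luciferase reporter were seeded 4 h before compound addition at 15 concentrations. Cells were stimulated with 50 nM CITCO (final) for 24 h at 37 C; luciferase luminescence was then read.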
Chain of Nuclear receptor subfamily 1 group I member 3 (Homo sapiens) (Q14994 whole entry, looked up): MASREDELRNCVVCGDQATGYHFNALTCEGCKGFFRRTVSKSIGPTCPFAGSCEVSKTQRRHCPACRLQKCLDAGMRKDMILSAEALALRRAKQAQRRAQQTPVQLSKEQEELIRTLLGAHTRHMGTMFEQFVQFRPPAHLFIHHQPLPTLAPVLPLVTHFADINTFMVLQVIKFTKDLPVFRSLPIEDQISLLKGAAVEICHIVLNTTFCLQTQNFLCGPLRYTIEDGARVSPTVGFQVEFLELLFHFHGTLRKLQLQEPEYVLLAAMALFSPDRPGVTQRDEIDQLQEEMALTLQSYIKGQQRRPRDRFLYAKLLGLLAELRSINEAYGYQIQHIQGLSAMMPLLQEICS

For test [5] the target is unchanged. The experiment in a line: qHTS assay to identify small molecule agonists of the constitutive androstane receptor (CAR) signaling pathway (AID 1224839). Further: nearly all actives have a fitted effect of over 15% in size. In short, it runs like this:
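Using human hepatoma HepG2 cells engineered with hCAR and a CYP2B6-2.2kb reporter, 15-concentration compound series were incubated 24 h alongside PK11195 at 0.75 uM final, with luminescence quantified afterwards.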

The nature of test [6]: qHTS assay to identify small molecule antagonists of the estrogen related receptor signaling pathway with the pleiotropic PPARgamma coactivator (PGC) from Tox21 10K library - cell viability counter screen (AID 1224840; active means well fitted cell-killing curve with a large enough effect in the repeat runs, not every such curve was filed as active; further: nearly all actives have a fitted effect of over 40% in size). In short, it runs like this:
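PGC/ERR cells were seeded at 2,000 cells/well and left 6 hours at 37 C/5% CO2 before pin-tool addition of compounds in DMSO. After 17.5 hours at 37 C, CellTiter-Fluor was added and fluorescence read 30 minutes later.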

For test [7], the target named is Thyrotropin receptor (Homo sapiens) (UniProt P16473). The experiment in a line: qHTS assay to identify small molecule agonists of the thyroid stimulating hormone receptor (TSHR) signaling pathway (AID 1224843; calls by dose curve; further: nearly all actives have a fitted effect of over 45% in size). In short, it runs like this:
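Screening of the Tox21 10K collection used HEK293 cells engineered with TSHR at 800 cells per well. After a 30-min room-temperature compound exposure, HTRF cAMP reagents were added and fluorescence recorded 1 h later.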

Test [8] can be described thus: qHTS assay to identify small molecule agonists of the hypoxia (HIF-1) signaling pathway - cell viability counter screen (AID 1224844; calls by dose curve; further: nearly all actives have a fitted effect of over 50% in size; further: potency means the concentration at half of the fitted maximal effect). The method, boiled down: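 HRE-bla ME-180 cells in medium with 0.5% dialyzed FBS were preincubated 5 hrs at 37C, exposed to compounds for 17 hrs, then viability was read as CellTiter-Glo luminescence after 30 min at room temperature, in the reporter wells.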

The nature of test [9]: qHTS assay to identify small molecule agonists of H2AX (AID 1224845; active means well fitted activation curve with a large enough effect in the signal ratio in the repeat runs, not every such curve was filed as active; the % refers to the signal ratio). In short, it runs like this: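 Phospho-H2AX Ser139 measured by HTRF (ex 320 nm; em 665 and 620 nm) after 24 hr antibody incubation. Compounds, 15 concentrations, 0.76% DMSO, were applied to CHO-K1 cells for 3hr at 37C before lysis.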
Test [10] in a line: qHTS assay to identify small molecule agonists of the hypoxia (HIF-1) signaling pathway (AID 1224846; active means well fitted activation curve with a large enough effect in the signal ratio in the repeat runs, not every such curve was filed as active; the % refers to the signal ratio). In short, it runs like this:
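HRE-bla ME-180 cells (beta-lactamase reporter under hypoxia response element) were plated at 2,000 cells/well in medium with 0.5% dialyzed FBS, rested 5 hrs, then given compounds in DMSO for 17 hrs at 37C, 5% CO2. Reporter induction was read with CCF4-AM FRET substrate.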

A short description of test [11]: qHTS assay to identify small molecule agonists of H2AX - cell viability counter screen (AID 1224847; calls by dose curve;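 further: wild-type CHO-K1 cells; top concentration of the series differs between compounds; nearly all actives have a fitted effect of over 30% in size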). In short, it runs like this:
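After overnight plating of 1000 CHO-K1 cells per well, a 15-concentration compound series was applied for 3 hr at 37C. Luminescence from CellTiter-Glo, read following 30 min at room temperature, reflected cell viability.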

The nature of test [12]: qHTS RealTime-Glo MT Cell Viability Assay in HepG2 cells - 24 hour (AID 1224867). Further: nearly all actives have a fitted effect of over 50% in size. Further: potency means the concentration at half of the fitted maximal effect. The method, boiled down:
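qHTS, HepG2, 600 cells/well, RealTime-Glo (NanoLuc + prosubstrate) added with cells; 5 h preincubation; DMSO compound addition; 37 C; luminescence at 0/8/16/24/32/40 h.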

A short description of test [13]: qHTS RealTime-Glo MT Cell Viability Assay in HEK293 cells - 32 hour (AID 1224868). Further: top concentration of the series differs between compounds; nearly all actives have a fitted effect of over 50% in size. In short, it runs like this:
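Assay medium contained NanoLuc luciferase plus cell-permeant prosubstrate, added with HEK293 cells at 600 cells/well. After 5 h at 37 C/5% CO2 compounds were added; plates stayed at 37 C for 40 h with serial luminescence reads.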

Test [14] can be described thus: A CellTox Green Cytotoxicity Assay to monitor cytotoxicity in HEK293 cells - 0 hour (AID 1224869). Further: nearly all actives have a fitted effect of over 50% in size. In short, it runs like this:
(§1)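 HEK293 cells premixed with CellTox Green dye were seeded at 600 cells/well and left 5 h at 37 C/5% CO2 before pin transfer of 23 nL compound in DMSO. Fluorescence from dye bound to dead-cell DNA was read during 40 h treatment.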

Test [15] can be described thus: qHTS RealTime-Glo MT Cell Viability Assay in HepG2 cells - 40 hour (AID 1224870). Further: nearly all actives have a fitted effect of over 50% in size. In short, it runs like this: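 Real-time viability: cells seeded at 600 per well together with NanoLuc and cell-permeant prosubstrate, compounds added after 5 h incubation. Luminescence tracked at 0, 8, 16, 24, 32 and 40 h of exposure.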
A short description of test [16]: A CellTox Green Cytotoxicity Assay to monitor cytotoxicity in HEK293 cells - 40 hour (AID 1224871). Further: nearly all actives have a fitted effect of over 45% in size. Further: potency means the concentration at half of the fitted maximal effect. The method, boiled down:
as §1

A short description of test [17]: qHTS assay to identify small molecule agonists of the estrogen related receptor signaling pathway with the pleiotropic PPARgamma coactivator (PGC) from Tox21 10K library (AID 1224842). Further: nearly all actives have a fitted effect of over 15% in size. The method, boiled down:
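Luminescence from One-Glo (30 min, room temperature) measured after PGC/ERR cells had 18 h at 37 C with pinned compound (23 nL in DMSO). Cells had been seeded at 2,000 per well and pre-incubated 6 h.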

The nature of test [18]: qHTS assay to identify small molecule antagonists of the estrogen related receptor (ERR) signaling pathway from Tox21 library (AID 1224848). Further: nearly all actives have a fitted effect of over 50% in size. Further: potency means the concentration at half of the fitted maximal effect. In short, it runs like this: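 Antagonist-mode screen of the Tox21 10K library in an NTP-provided ERR reporter cell line; 18 h compound exposure at 37 C, luminescence measured with ONE-Glo.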
Test [19] can be described thus: qHTS assay to identify small molecule agonists of the estrogen related receptor (ERR) signaling pathway from Tox21 library (AID 1224849; calls by dose curve; further: nearly all actives have a fitted effect of over 15% in size). The following applies: ERR reporter cell line, ONE-Glo luciferase, 18 h; at 92.4 µM (top of the series) unless noted. The method, boiled down: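 ERR reporter cell line (NTP) seeded, rested 6 h at 37 C/5% CO2, then pinned with Tox21 compounds in DMSO. After 18 h at 37 C, ONE-Glo luciferase luminescence was read following 30 min at room temperature.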

Test [20] can be described thus: qHTS assay to identify small molecule antagonists of the estrogen related receptor signaling pathway with the pleiotropic PPARgamma coactivator (PGC) from Tox21 10K library (AID 1224841; call rule not given here). In short, it runs like this:
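PGC/ERR reporter cells were seeded at 2,000 cells/well and held 6 hours at 37 C/5% CO2 before pin-tool addition of compounds in DMSO. After 18 hours at 37 C, One-Glo was added and luminescence read after 30 minutes at room temperature.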

Unmarked numbers belong to inactive results. Results filed as inconclusive are left out. Active and inactive are the calls of the source. Unless noted, the call rests on the fitted dose curve; in most records, active means well fitted curve in the direction sought with a large enough effect in the repeat runs; inconclusive means weak or mixed curves; inactive means no such curve, though single readings can be large; an effect the other way counts as inactive or inconclusive.
On the % scale 0 is the no-effect control and ±100 the full control effect.

Chain of Thyrotropin receptor (Homo sapiens) (P16473 whole entry, looked up): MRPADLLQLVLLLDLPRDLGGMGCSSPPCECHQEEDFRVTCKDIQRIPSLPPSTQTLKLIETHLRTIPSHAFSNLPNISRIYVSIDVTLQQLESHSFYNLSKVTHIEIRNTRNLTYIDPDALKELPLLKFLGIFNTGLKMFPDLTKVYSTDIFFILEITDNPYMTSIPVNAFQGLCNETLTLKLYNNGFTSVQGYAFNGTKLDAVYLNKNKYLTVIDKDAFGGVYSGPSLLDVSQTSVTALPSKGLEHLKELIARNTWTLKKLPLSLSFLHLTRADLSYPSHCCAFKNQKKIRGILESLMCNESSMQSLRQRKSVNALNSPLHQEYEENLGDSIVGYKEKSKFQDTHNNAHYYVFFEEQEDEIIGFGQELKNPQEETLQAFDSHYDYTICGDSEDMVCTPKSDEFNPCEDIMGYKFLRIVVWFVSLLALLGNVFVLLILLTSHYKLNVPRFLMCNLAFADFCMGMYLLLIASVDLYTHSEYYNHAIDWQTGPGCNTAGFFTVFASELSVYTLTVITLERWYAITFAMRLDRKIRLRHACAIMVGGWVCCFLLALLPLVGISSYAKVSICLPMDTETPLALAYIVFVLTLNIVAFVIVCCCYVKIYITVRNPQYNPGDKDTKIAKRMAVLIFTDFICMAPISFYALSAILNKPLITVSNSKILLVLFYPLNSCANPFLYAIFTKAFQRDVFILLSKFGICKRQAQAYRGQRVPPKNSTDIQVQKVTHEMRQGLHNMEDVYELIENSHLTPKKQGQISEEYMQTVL

On to `CCCCCCCCC(C)=O`, for which the Potency entry in test [1], in [2], in test [3], in test [4], in test [5] and in test [6] was “inactive” each time. The Potency result in test [7], in [8], in [9], in [11], in test [12] and in test [13] was “inactive” in each case. In addition, the Potency entry in [14], in [15] and in test [16] was “inactive” throughout. Also, in test [10], the call was inactive.
With `CN(C)CCN1CCOCC1`, the Potency entry in test [1], in test [2], in test [3], in test [4], in [5] and in test [6] was “inactive” each time. For the same compound, the Potency result in test [7], in test [8], in test [9], in test [11], in test [12] and in test [13] was “inactive” each time. The Potency result in test [14], in test [15] and in test [16] was “inactive” in each case. Also, in test [10], the outcome was inactive.
`Cc1cnccn1`: the Potency result in test [1], in test [2], in [3], in test [4], in test [5] and in test [6] was “inactive” each time. Further, the Potency entry in [17], in [8], in test [9], in [11], in [18] and in test [12] was “inactive” in each case. The Potency entry in [13], in test [14], in test [15] and in test [16] was “inactive” in each case. Also, in [10], the result was inactive. The activity change, positive = activation in test [19] was -1.47%.
As to `CC1CCCCC1`, the Potency result in test [1], in test [2], in [3], in test [4], in [5] and in [6] was “inactive” each time. For the same compound, the Potency entry in test [7], in [8], in [9], in test [11], in [12] and in test [13] was “inactive” throughout. In addition, the Potency entry in test [14], in test [15] and in [16] was “inactive” in each case. Also, in [10], the compound was classed as inactive.
As to `ClC/C=C\CCl`, the Potency entry in test [1], in test [2], in [3], in [4], in [5] and in test [6] was “inactive” each time. In addition, the Potency result in test [20], in [7], in [8], in [9], in test [11] and in test [18] was “inactive” each time. Besides, the Potency entry in test [12], in [13] and in test [14] was “inactive” in each case. Moreover, the result in [10] was inactive. In addition, the activity change, positive = activation in [19] was -4.37%.
As for `Cc1c(C(=O)O)cccc1[N+](=O)[O-]`, the Potency result in test [1], in [2], in test [3], in test [4], in test [5] and in test [6] was “inactive” throughout. Further, the Potency entry in test [7], in [8], in [9], in test [11], in test [12] and in test [13] was “inactive” each time. The Potency result in test [14], in test [15] and in test [16] was “inactive” each time. Moreover, the compound was called inactive in test [10].
As to `CN1CCN(C2Cc3ccccc3Sc3ccc(Cl)cc32)CC1` (stereo not given), the Potency entry in test [1], in test [2], in test [3], in [4], in test [5] and in test [6] was “inactive” throughout. Moreover, the Potency result in test [20], in test [7], in [11] and in test [14] was “inactive” throughout. Further, the Potency in test [8] was 23.9 µM (active); in test [18], 26.6 µM (active); in [12] it was 23.9 µM (active); in test [16], 21.3 µM (active). Also, the activity change, positive = activation in [19] is -28.3% [at 42.5 µM].
Regarding `OCCCS`, the Potency entry in test [1], in [2], in test [3], in [4], in [5] and in test [6] was “inactive” in each case. Besides, the Potency entry in test [7], in [8], in [9], in test [11], in test [12] and in test [13] was “inactive” in each case. The Potency entry in test [14], in test [15] and in test [16] was “inactive” in each case. In addition, the compound was called inactive in [10].
